In PubChem BioAssay (EPA / NIEHS) one finds outcome and AC50 data, which are given here for 30 molecules.

In experiment [1] the target is Oxysterols receptor LXR-beta (Homo sapiens) (UniProt P55055). Description: ATG_LXRb_TRANS: Attagene TRANS-FACTORIAL HepG2 Assay for human Liver X Receptor beta (LXRb) (AID 2282981; active means hit-call score of the fitted dose curve at least 0.9, where 1 is the maximum). Conditions: HepG2 Attagene TRANS GAL4-LXRb reporter, mRNA. In outline: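 Measures induction of a Gal4-driven reporter transcript in HepG2 cells expressing an exogenous LXRb-Gal4 fusion. Cells are exposed to compound for 24 h before RNA isolation and RT-PCR with capillary electrophoresis detection.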

Experiment [2] is described as follows: ATG_M_06_TRANS: Attagene TRANS-FACTORIAL HepG2 Assay for M06 Transcription Factor (Internal Marker) (AID 2282983; active means hit-call score of the fitted dose curve at least 0.9, where 1 is the maximum). Conditions: HepG2 Attagene TRANS M06 internal marker reporter. In outline:
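In this multiplexed HepG2 system, compounds are incubated 24 h with cells carrying GAL4-UAS reporter units. Reporter RNA is amplified and resolved by capillary electrophoresis, and induction is scored against DMSO.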

Experiment [3] can be described thus: ATG_M_32_TRANS: Attagene TRANS-FACTORIAL HepG2 Assay for M32 Transcription Factor (Internal Marker) (AID 2282984; active means hit-call score of the fitted dose curve at least 0.9, where 1 is the maximum;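 further: transcript level of a background control reporter unit measured by RT-PCR and capillary electrophoresis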). Conditions: HepG2 Attagene TRANS M32 internal marker reporter. In outline:
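After 24 h dosing of transfected HepG2 cells, total RNA was reverse-transcribed, reporter sequences PCR-amplified, 6-FAM labelled by primer extension and HpaI-digested before capillary electrophoresis. Signal increase over DMSO was fitted.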

The target in experiment [4] is Transcriptional activator Myb (Homo sapiens) (UniProt P10242). In words: ATG_Myb_CIS: Attagene CIS-FACTORIAL HepG2 Assay for human Myeloblastosis (Myb) Proto-Oncogene Transcription Factor (AID 2282986). Conditions: HepG2 Attagene CIS-FACTORIAL Myb reporter transcription; actives raise or lower the signal. In outline: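 HepG2 cells were transiently transfected with cis-regulated multiple reporter transcription units reflecting endogenous Myb activity, then exposed to compound for 24 hours. Reporter mRNA was measured by RT-PCR with capillary electrophoresis; bidirectional fitting versus DMSO baseline.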

Experiment [5] in a line: ATG_NFI_CIS: Attagene CIS-FACTORIAL HepG2 Assay for human Nuclear Factor I (NFI) (AID 2282989). Conditions: HepG2 cis-regulatory reporter, NFI response element transcription; actives raise or lower the signal. In outline: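 After transient transfection of HepG2 with cis-promoter reporter constructs and 24 h dosing, RNA is reverse-transcribed, amplified, 6-FAM end-labelled and HpaI-digested before capillary analysis. Bidirectional curve fitting against DMSO.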

In experiment [6] the target is Myc proto-oncogene protein (Homo sapiens) (UniProt P01106). Description: ATG_Myc_CIS: Attagene CIS-FACTORIAL HepG2 Assay for human Myelocytomatosis (Myc) Proto-Oncogene Transcription Factor (AID 2282990). Conditions: HepG2, Attagene cis-reporter transcription factor activity; actives raise or lower the signal. The procedure, abridged: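 DMSO-normalised, bidirectionally fitted reporter mRNA signal. HepG2 cells transfected with cis reporter constructs, treated 24 h; transcripts detected by RT-PCR, 6-FAM primer extension and CE.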

Experiment [7] has as its target Nuclear receptor subfamily 4 group A member 2 (Homo sapiens) (UniProt P43354). In words: ATG_NURR1_TRANS: Attagene TRANS-FACTORIAL HepG2 Assay for human Nuclear Receptor Related Protein 1 (NURR1) (AID 2282985; active means hit-call score of the fitted dose curve at least 0.9, where 1 is the maximum). Conditions: HepG2 Attagene TRANS reporter, mRNA readout. The procedure, abridged: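 Chimeric NR-Gal4 fusion activity measured in HepG2 after 24 h treatment. Reporter transcripts detected by RT-PCR and capillary electrophoresis fluorescence; positive-direction curve fitting against DMSO.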

In experiment [8] the target is Nuclear respiratory factor 1 (Homo sapiens) (UniProt Q16656). Description: ATG_NRF1_CIS: Attagene CIS-FACTORIAL HepG2 Assay for human Nuclear Respiratory Factor 1 (NRF1) Orphan Gene (AID 2282987). The conditions noted are these: HepG2 NRF1 cis-element reporter, Attagene multiplex; actives raise or lower the signal. The procedure, abridged: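 HepG2 cells transiently transfected with multiple reporter transcription units under cis-regulatory promoter control, so endogenous transcription-factor activity is read. After 24 h compound exposure, reporter mRNA quantified by RT-PCR, fluorescent labelling, HpaI digestion and capillary electrophoresis; bidirectional fitting versus DMSO.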

Experiment [9] concerns the target Hepatocyte nuclear factor 4-alpha (Homo sapiens) (UniProt P41235). Description: ATG_HNF4a_TRANS: Attagene TRANS-FACTORIAL HepG2 Assay for human Hepatocyte Nuclear Factor 4 alpha (HNF4a) (AID 2282982; active means hit-call score of the fitted dose curve at least 0.9, where 1 is the maximum). The conditions noted are these: HepG2 HNF4a transactivation reporter, mRNA readout. In outline:
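In this trans-factorial format, a chimeric HNF4a-GAL4 fusion drives a GAL4-UAS reporter in transfected HepG2 liver cells. After 24 h treatment, reporter mRNA induction is measured by RT-PCR with capillary electrophoresis, relative to DMSO.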

Records with an inconclusive call do not appear. The source made the active and inactive calls. How the source made its calls, unless noted: active means hit-call score of the fitted dose curve at least 0.9, where 1 is the maximum; inactive means score below 0.9.

Chain of Hepatocyte nuclear factor 4-alpha (Homo sapiens) (P41235 whole entry, looked up, the tested form may be a part): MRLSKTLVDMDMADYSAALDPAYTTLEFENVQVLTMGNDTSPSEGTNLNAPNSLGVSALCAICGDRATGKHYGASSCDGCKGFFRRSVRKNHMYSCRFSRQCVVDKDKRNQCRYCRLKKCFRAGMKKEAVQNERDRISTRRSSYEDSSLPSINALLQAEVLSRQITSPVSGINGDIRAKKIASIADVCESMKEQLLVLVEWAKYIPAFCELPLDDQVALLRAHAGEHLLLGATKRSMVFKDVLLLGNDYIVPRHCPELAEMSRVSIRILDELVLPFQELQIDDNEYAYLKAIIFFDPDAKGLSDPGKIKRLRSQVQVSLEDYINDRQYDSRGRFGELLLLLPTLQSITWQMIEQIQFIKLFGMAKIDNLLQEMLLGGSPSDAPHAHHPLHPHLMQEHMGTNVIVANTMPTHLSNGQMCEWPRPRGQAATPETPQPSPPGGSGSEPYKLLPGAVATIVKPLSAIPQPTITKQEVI
Chain of Myc proto-oncogene protein (Homo sapiens) (P01106 whole entry, looked up): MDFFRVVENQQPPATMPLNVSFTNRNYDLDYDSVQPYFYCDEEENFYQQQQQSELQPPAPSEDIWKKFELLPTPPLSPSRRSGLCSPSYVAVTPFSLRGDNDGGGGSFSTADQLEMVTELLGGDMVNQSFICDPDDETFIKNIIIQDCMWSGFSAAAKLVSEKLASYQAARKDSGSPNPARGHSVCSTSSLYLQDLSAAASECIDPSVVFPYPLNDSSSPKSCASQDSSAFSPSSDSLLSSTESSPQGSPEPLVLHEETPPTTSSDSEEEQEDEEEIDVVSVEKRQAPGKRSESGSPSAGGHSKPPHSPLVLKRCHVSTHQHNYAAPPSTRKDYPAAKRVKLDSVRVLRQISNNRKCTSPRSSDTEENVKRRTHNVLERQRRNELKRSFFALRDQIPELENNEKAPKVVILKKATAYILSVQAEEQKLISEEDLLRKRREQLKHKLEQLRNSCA
Chain of Nuclear receptor subfamily 4 group A member 2 (Homo sapiens) (P43354 whole entry, looked up, the tested form may be a part): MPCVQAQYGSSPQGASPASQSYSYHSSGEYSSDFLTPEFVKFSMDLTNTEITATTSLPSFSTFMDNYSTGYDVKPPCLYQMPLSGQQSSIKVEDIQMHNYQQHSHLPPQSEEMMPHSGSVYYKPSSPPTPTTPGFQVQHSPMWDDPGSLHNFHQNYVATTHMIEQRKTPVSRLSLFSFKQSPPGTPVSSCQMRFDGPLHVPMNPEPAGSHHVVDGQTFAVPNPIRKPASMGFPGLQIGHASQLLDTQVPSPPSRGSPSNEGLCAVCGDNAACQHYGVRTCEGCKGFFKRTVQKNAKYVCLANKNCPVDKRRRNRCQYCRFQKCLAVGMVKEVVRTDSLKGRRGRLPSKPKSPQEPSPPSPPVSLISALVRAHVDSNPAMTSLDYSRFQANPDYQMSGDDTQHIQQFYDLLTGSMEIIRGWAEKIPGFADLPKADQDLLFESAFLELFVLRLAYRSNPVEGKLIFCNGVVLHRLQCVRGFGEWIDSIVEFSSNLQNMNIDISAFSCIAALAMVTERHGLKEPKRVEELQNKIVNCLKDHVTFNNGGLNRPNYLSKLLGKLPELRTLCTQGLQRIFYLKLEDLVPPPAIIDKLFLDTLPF
Chain of Transcriptional activator Myb (Homo sapiens) (P10242 whole entry, looked up): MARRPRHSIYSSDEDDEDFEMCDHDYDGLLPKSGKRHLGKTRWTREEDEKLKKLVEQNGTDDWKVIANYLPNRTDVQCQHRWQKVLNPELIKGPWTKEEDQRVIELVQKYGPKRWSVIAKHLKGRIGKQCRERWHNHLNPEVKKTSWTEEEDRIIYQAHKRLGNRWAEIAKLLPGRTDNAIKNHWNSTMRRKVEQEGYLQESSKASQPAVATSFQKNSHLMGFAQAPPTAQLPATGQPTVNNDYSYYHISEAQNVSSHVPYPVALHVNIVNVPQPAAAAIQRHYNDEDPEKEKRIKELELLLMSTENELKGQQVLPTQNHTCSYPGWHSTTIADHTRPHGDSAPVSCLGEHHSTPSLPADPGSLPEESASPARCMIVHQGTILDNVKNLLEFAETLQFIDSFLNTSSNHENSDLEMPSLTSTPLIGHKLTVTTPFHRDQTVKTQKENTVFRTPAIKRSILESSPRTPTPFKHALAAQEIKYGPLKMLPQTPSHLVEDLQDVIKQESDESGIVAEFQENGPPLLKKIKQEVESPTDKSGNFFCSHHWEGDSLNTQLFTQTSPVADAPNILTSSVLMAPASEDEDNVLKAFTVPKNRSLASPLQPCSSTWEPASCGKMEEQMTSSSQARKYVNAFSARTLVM
Chain of Oxysterols receptor LXR-beta (Homo sapiens) (P55055 whole entry, looked up, the tested form may be a part): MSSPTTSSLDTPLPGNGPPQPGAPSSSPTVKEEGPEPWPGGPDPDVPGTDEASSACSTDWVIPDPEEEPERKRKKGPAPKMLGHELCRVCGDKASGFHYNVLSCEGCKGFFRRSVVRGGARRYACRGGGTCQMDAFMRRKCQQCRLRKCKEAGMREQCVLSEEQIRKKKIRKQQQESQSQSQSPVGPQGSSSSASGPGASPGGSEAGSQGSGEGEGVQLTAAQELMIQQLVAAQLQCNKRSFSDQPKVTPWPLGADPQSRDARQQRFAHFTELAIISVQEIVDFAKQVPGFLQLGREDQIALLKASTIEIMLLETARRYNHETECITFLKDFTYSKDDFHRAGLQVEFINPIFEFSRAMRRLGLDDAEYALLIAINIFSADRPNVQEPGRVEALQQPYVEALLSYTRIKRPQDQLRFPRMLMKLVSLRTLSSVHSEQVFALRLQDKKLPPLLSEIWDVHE
Chain of Nuclear respiratory factor 1 (Homo sapiens) (Q16656 whole entry, looked up): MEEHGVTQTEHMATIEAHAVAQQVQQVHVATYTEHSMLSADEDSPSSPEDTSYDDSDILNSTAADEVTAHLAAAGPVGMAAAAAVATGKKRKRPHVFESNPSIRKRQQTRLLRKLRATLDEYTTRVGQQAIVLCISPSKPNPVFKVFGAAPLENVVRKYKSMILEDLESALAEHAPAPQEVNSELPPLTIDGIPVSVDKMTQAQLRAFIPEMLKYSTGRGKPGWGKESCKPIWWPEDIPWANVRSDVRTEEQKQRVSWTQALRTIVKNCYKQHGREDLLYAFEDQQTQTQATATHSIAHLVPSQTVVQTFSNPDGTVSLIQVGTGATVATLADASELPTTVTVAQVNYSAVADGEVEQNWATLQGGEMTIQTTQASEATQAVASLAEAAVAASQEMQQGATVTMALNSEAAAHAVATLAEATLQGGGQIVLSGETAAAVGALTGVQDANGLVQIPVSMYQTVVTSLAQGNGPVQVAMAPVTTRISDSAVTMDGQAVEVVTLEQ

`O=C(N[C@H]1CN2CCC1CC2)c1ccc2c(c1)OCCO2`: the result in [1], in [2], in [3], in experiment [4], in [5] and in [6] was inactive.
On to `c1ccc(-c2cccc(-c3ccccc3)c2)cc1`, for which the molecule was called inactive in [1], in experiment [4], in experiment [5] and in [6]. For the same molecule, the half-maximal activity concentration (AC50) in [7] is 27.8 µM (active).
Turning to `CC(C)(c1ccccc1)c1cc(-n2nc3ccccc3n2)c(O)c(C(C)(C)c2ccccc2)c1`, the molecule was classed as inactive in experiment [1], in experiment [2], in experiment [7], in experiment [4], in [8] and in experiment [5]. Also, the outcome in [6] was inactive.
In the case of `CS(=O)(=O)c1ccc(C(=O)C2C(=O)CCCC2=O)c(Cl)c1COCC(F)(F)F`, the outcome in [1], in experiment [2], in experiment [3], in experiment [4], in experiment [5] and in [6] was inactive.
As for `O=C(Cl)OCCOCCOC(=O)Cl`, the molecule was classed as inactive in experiment [1], in [3], in experiment [4], in experiment [5] and in experiment [6].
On to `CCOP(=S)(OCC)Oc1ccc(Cl)cc1Cl`, for which the outcome in [9], in experiment [2], in [3], in experiment [7], in experiment [4] and in experiment [8] was inactive. Moreover, the call in experiment [5] and in experiment [6] was inactive.
Take `CCOP(=S)(OCC)SCSc1cc(Cl)ccc1Cl`: the call in experiment [1], in experiment [3], in experiment [7], in experiment [4], in [8] and in [5] was inactive. The outcome in [6] was inactive.
On to `O=[N+]([O-])c1ccccc1O`, for which the result in [9], in experiment [2], in experiment [3], in experiment [7], in experiment [4] and in [8] was inactive. Further, the call in experiment [5] and in [6] was inactive.
Regarding `Cc1cc(SCc2sc(-c3ccc(C(F)(F)F)c(F)c3)nc2C)ccc1OCC(=O)O`, the molecule was called inactive in experiment [1], in [4], in [8], in [5] and in experiment [6].
Regarding `Cc1cc(C)cc(C)c1`, the call in [1], in [2], in experiment [3], in [4], in [8] and in [5] was inactive. In addition, in experiment [6], the result was inactive.
In the case of `CNC(=O)N(C)c1nc2ccccc2s1`, the molecule was called inactive in [1], in [2], in experiment [3], in experiment [7], in experiment [4] and in experiment [8]. Besides, the call in experiment [5] and in [6] was inactive.
Turning to `Nc1ccc(-c2ccccc2)cc1`, the molecule was called inactive in [1], in experiment [2], in experiment [3], in [7], in experiment [4] and in experiment [8]. Also, the outcome in [5] and in [6] was inactive.
Consider `COCC(=O)N(c1c(C)cccc1C)[C@H](C)C(=O)OC`, for which the call in experiment [1], in experiment [3], in experiment [7], in experiment [4], in [8] and in [5] was inactive. The molecule was called inactive in experiment [6].
Consider `CC(O)(CS(=O)(=O)c1ccc(F)cc1)C(=O)Nc1ccc(C#N)c(C(F)(F)F)c1` (stereo not drawn), for which the molecule was classed as inactive in experiment [1], in experiment [3], in experiment [4], in [8], in experiment [5] and in experiment [6].
Take `Oc1c(Cl)cc(Cl)cc1Cl`: the molecule was called inactive in experiment [1], in [2], in experiment [3], in experiment [4] and in experiment [6].
For the molecule `CC(C)(C)c1ccc(CCOc2ncnc3ccccc23)cc1`, the molecule was called inactive in [1], in experiment [3], in experiment [4], in [8], in experiment [5] and in experiment [6].
In the case of `C=CCN=C=S`, the outcome in [1], in experiment [3], in experiment [4], in experiment [8], in experiment [5] and in experiment [6] was inactive.
Consider `C#CCO`, for which the result in [1], in experiment [2], in experiment [3], in [4], in [8] and in experiment [5] was inactive. The call in [6] was inactive.
Consider `CCOC(=O)CCN(SN(C)C(=O)Oc1cccc2c1OC(C)(C)C2)C(C)C`, for which the molecule was called inactive in experiment [9], in experiment [2], in [3], in [4], in experiment [8] and in experiment [5]. The outcome in experiment [6] was inactive. The AC50 in [7] was 157 µM (active).
Take `CC(C)C(C)(N)C#N` (stereo not drawn): the outcome in experiment [1], in experiment [4], in experiment [8], in [5] and in experiment [6] was inactive.
In the case of `CCN(CCO)CCO`, the call in [1], in experiment [2], in [7], in experiment [4], in [8] and in [5] was inactive. The outcome in experiment [6] was inactive.
Take `CC(C)CC(C)(c1ccc(O)cc1)c1ccc(O)cc1`: the molecule was called inactive in [1], in experiment [2], in experiment [7], in [4], in experiment [8] and in experiment [6]. Also, the AC50 in experiment [5] is 16.9 µM (active).
With `CC(C)O.CC(C)O.OCCN(CCO)CCO.OCCN(CCO)CCO.[Ti]`, the molecule was classed as inactive in experiment [1], in experiment [2], in experiment [3], in experiment [4], in experiment [8] and in experiment [5]. Also, the molecule was called inactive in experiment [6].
Turning to `CCCCC(CC)COC(=O)Cl` (stereo not drawn), the result in experiment [9], in [2], in experiment [3], in experiment [7], in experiment [4] and in experiment [8] was inactive. For the same molecule, the molecule was classed as inactive in experiment [5] and in [6].
Consider `N#Cc1ccc(Cl)cc1`, for which the outcome in experiment [1], in experiment [3], in experiment [7], in [4], in experiment [8] and in experiment [5] was inactive. The result in experiment [6] was inactive.
For `N#Cc1ccccc1Cl`, the molecule was called inactive in [1], in experiment [2], in [4], in experiment [8], in experiment [5] and in experiment [6].
As for `CCCCN(CCCC)C(=S)S`, the outcome in [1], in [5] and in experiment [6] was inactive. Besides, the AC50 in experiment [4] is 100 µM (active); in experiment [8], 152 µM (active).
Turning to `CCC(C)(C#N)N=NC(C)(C#N)CC` (stereo not drawn), the result in [9], in [2], in experiment [3], in experiment [7], in experiment [4] and in [8] was inactive. Further, the call in experiment [5] and in experiment [6] was inactive.
Take `O=c1nc(O)n(Cl)c(=O)n1Cl`: the molecule was called inactive in experiment [9], in experiment [2], in experiment [3], in experiment [7], in [4] and in [8]. Moreover, the result in experiment [5] and in experiment [6] was inactive.
Consider `CCC[CH2][Sn]([CH2]CCC)([CH2]CCC)[CH2]CCC`, for which the outcome in experiment [1], in experiment [4] and in experiment [6] was inactive. Also, the AC50 was 0.497 µM (active) in experiment [7] and 17.3 µM (active) in experiment [5].
